Source: PubChem BioAssay (National Center for Advancing Translational Sciences (NCATS))
Hits are enriched below; roughly 3.2% of the tested compounds scored in any of these assays.
Vaccinia Venus = qHTS for Stage-Specific Inhibitors of Vaccinia Orthopoxvirus: Venus Reporter Primary qHTS. Vaccinia virus Venus reporter expression, fluorescence. Potency, µM (series often up to 36.5 µM), for inactives: at the top dose activity change, negative = inhibition, most hits filed as inhibitors. actives 0.46% (n = 330,000); calls by dose curve; tested in A549 cells; note: nearly all actives have a fitted effect of over 30% in size
FMDV antiviral = High Throughput Screening for Foot and Mouth Disease Virus Antivirals | Potency, µM (doses to about 57.9 µM), without a hit: at the highest dose activity change, negative = inhibition, usual class: inhibitors | FMDV antiviral cell-based qHTS | actives 1.2% (n = 410,000); calls by dose curve; tested in HEK293T cells; note: read-out not given here; nearly all actives have a fitted effect of over 45% in size
Marburg entry inh = qHTS for inhibitors of binding or entry into cells for Marburg Virus | Marburg virus pseudotyped entry inhibition, cell reporter | Potency, µM (top dose mostly 37.8 µM), inactives show at the highest dose activity change, negative = inhibition, usual class: inhibitors | actives 1.8% (n = 300,000); calls by dose curve; tested in HEK293 cells
Lassa entry inh = qHTS for Inhibitors of binding or entry into cells for Lassa Virus | Potency, µM (titrated, usually from 37.9 µM), inactives show at the top dose activity change, negative = inhibition, hits mostly inhibitors | actives 1.2% (n = 300,000) | Lassa virus pseudotype entry inhibition, cell reporter | AID 540256, 2011; calls by dose curve; tested in HEK293 cells; note: nearly all actives have a fitted effect of over 50% in size
VACV mCherry inh = qHTS for Stage-Specific Inhibitors of Vaccinia Orthopoxvirus: mCherry Reporter Primary qHTS; AID 720579, 2013; actives 0.63% (n = 310,000); Potency, µM (doses to about 36.5 µM), for the others: at the top dose activity change, negative = inhibition, hits mostly inhibitors; Vaccinia virus mCherry reporter infection, fluorescence; calls by dose curve; tested in A549 cells; note: nearly all actives have a fitted effect of over 35% in size
* marks the source's active call; other numbers are inactive results; i = inactive; ? = inconclusive; nt = no result shown; [ ] = another dose, or the depositor's remark. % is set by controls: 0 for no effect and ±100 for the full control effect; potency is the fitted concentration of half-maximal effect.

SMILES | Vaccinia Venus | FMDV antiviral | Marburg entry inh | Lassa entry inh | VACV mCherry inh
CC1(C)Cc2c(ccc3ccccc23)/C(=C/C(=O)N2CCCCC2)N1 | -19.5% | ? | 11.2µM* | -8.5% | nt
Cc1ccc(NC(=O)N2CCCN(Cc3ccc(F)cc3)C2)cc1C | -23.1% | -22.4% | 6.31µM* | -17.0% | nt
COc1ccc(CN2CCC3(CC2)c2ccccc2[C@@H](NC(=O)c2ccccc2OC)[C@@H]3O)cc1O | -12.1% | -9.0% | nt | nt | -22.8%
COc1cc(OC)cc(C(=O)Nc2nc(-c3ccccc3)c(-c3ccccc3)o2)c1 | nt | -25.1% | 20.6µM* | ? | nt
COC(=O)CC=C[C@@H](C)[C@@H](C=NOC[C@@H](C)[C@H](OCc1ccccc1)C(C)C)NS(=O)(=O)c1ccc(C)cc1 | nt | nt | -14.2%[14.2 µM] | -3.7%[14.3 µM] | nt
CCOc1cccc(-c2cc(C(=O)N/N=C/c3ccc(OC)c(CN4CCOCC4)c3)c3ccccc3n2)c1 | -7.3% | 9.0% | 8.2µM* | ? | -21.8%
Cc1ccc2c(c1)C(=NC1CCCCC1)c1cc3ccccc3nc1-2 | 10.6% | -21.6% | ? | 1.0% | -4.3%
CC(C)(C)OC(=O)NCc1ccc(CNC(=O)c2[nH]cnc2C(=O)Nc2ccccc2F)cc1 | ? | 20µM* | nt | nt | ?
CC1SC(=S)N(c2ccc(N(C)C)cc2)C1=O (configuration not stated) | -28.9% | 0.2% | 1.4%[46.1 µM] | 4.1%[46.1 µM] | 11.2µM*
Cc1ccccc1CN1[C@H](C)[C@H](c2ccccc2)OCCS1(=O)=O | -16.3% | nt | nt | nt | -26.3%
CC(C1CC1)N(Cc1ccccc1)C(=O)NC(=O)c1ccc(F)cc1 (configuration not stated) | -26.3% | 11.6% | 4.7% | 11.2µM* | -3.4%
CSc1nc(N)nc(SCCS(=O)(=O)c2ccc(Cl)cc2)c1C#N | 5.62µM* | ? | ? | 0.1% | 2.51µM*
C=C1NN(C(C)C(=O)O)C(=O)N1c1ccc(OCc2ccccc2)cc1 (configuration not stated) | -7.7% | nt | nt | nt | -18.3%
Cc1csc(NC(=O)c2cn3ccccc3n2)n1 | -6.4% | 14.1µM* | ? | 3.98µM* | 0.3%
CC(=O)Nc1cccc(-c2cnc(N)c(C(=O)c3cccnc3)n2)c1 | 10µM* | -3.7% | nt | nt | 12.6µM*
C[C@]12C[C@H](O)C3[C@@H](CCC4=CC(=O)CC[C@@]43C)[C@@H]1CC[C@@H]2C(=O)CO (some centres not stated) | nt | nt | 44.8% | ? | nt
CN1/C(=C\C=N\NC(=O)c2ccc(O)cc2)C(C)(C)c2ccccc21 | 38.0% | 28.2µM* | ? | ? | i
Cc1nc(Nc2cnc(/C=C/c3cc(C(=O)Nc4cccc(C(F)(F)F)c4)ccc3C)cn2)cc(N2CCNCC2)n1 | 10µM* | -36.2% | nt | nt | ?
C[C@@H]1CN(C2CCN(C(=O)c3ccccc3Cl)CC2)C[C@H](C)O1 | nt | nt | -18.9%[46.1 µM] | nt | nt
COCCc1nn2c(=O)cc(COC(=O)c3ccccc3C)nc2s1 | -7.9%[7.34 µM] | 14.4% | nt | -9.8%[46.1 µM] | -9.0%[7.34 µM]
CCCN(CCC)c1nc(-c2ccccn2)nc2ccccc12 | ? | ? | ? | ? | 4.47µM*
N=c1c(C(=O)NCC2CCCO2)cc2c(=O)n3ccccc3nc2n1Cc1ccccc1 (configuration not stated) | nt | -11.7% | nt | nt | nt
CCNC(=O)CC1C(=O)N(c2ccc(F)cc2)C(=O)N1CCOC (configuration not stated) | 12.0% | -20.0% | 6.3%[46.1 µM] | -2.5%[46.1 µM] | 2.4%
Oc1ccc(C[C@H]2NCCc3cc(O)c(O)cc32)cc1O | -11.3% | 3.0% | 2.82µM* | ? | -12.3%
CCOC(=O)C1CCN(C/C=C/c2ccccc2[N+](=O)[O-])CC1 | -20.5% | -1.3% | 0.0% | 17.1% | -9.7%
SMILES | Vaccinia Venus | FMDV antiviral | Marburg entry inh | Lassa entry inh | VACV mCherry inh
O=C(NN=C(c1ccccc1)c1ccccn1)c1ccccc1 | ? | -13.5% | 6.31µM* | ? | 2µM*
CCOC(=O)c1ccc(OCC2c3cc(OC)c(OC)cc3CCN2C(=O)Cc2ccc(F)cc2)cc1 (configuration not stated) | -7.0% | -25.0% | nt | ? | -1.8%
COc1ccc(C(=O)N2CCCCC2CCN2CCOCC2)cc1 (configuration not stated) | -2.7% | -18.4% | -4.1%[46.1 µM] | -1.9%[46.1 µM] | -11.5%
O=C(C1CCN(S(=O)(=O)c2cccnc2)CC1)N1CCN(c2ccccc2Cl)CC1 | -18.1% | ? | -2.9% | 1.8% | nt
COc1ccc(NS(=O)(=O)c2cc(N/C(=N\S(=O)(=O)c3ccccc3)c3ccc(F)cc3)ccc2Cl)cc1 | ? | 37.7% | 11.6µM* | ? | -21.3%
CC1Sc2ccc(C(=O)Nc3ncccc3O)cc2NC1=O (configuration not stated) | -13.0% | -7.2% | 10µM* | ? | -27.0%
COc1ccc(N(C(=O)c2snc(C(N)=O)c2N)C(C(=O)NCc2ccccc2)c2ccc(F)cc2)c(OC)c1 (configuration not stated) | -20.3% | -0.4% | ? | 8.91µM* | -22.4%
COc1ccc2c(c1O)-c1cccc3c1C(C2)N(C)CC3 (configuration not stated) | nt | nt | 1µM* | nt | nt
CN(C)CCCN1CC(=O)N2[C@@H](Cc3c([nH]c4ccccc34)C2(C)C)C1=O | nt | -27.7% | nt | nt | nt
CC(=O)Nc1ccc(S(=O)(=O)Nc2cccc(-c3ccc(N4CCC(C)CC4)nn3)c2)cc1 | -26.4% | ? | nt | 11.2µM* | -25.7%
COc1ccc(CCNC(=O)c2ccc3c(c2)NC(=O)CS3)cc1OC | -10.1% | -1.7% | -28.9%[46.1 µM] | -10.0%[46.1 µM] | i
CN(C)c1ccc(C(C[N+](=O)[O-])c2c(N)n(C)c(=O)n(C)c2=O)c(F)c1C#N (configuration not stated) | nt | 35.5µM* | nt | nt | nt
COCCCn1c(N)c(C(=O)OCCOC)c2nc3ccccc3nc21 | -9.1% | 0.0% | ? | 2.4% | -11.7%
CC(C)(C)c1ccc(-c2nnc(SCC(=O)NC3CC3)o2)cc1 | nt | 23.4% | nt | nt | nt
COc1ccc(C(=O)NCC2Cc3c(F)ccc(-c4nc(C)cnc4C)c3O2)cc1F (configuration not stated) | 2.2% | -5.2% | nt | nt | -6.1%
CCCS(=O)(=O)c1ncc(Cl)c(C(=O)N2CCN(c3ccc(OC)cc3)CC2)n1 | -8.6%[7.34 µM] | -12.2% | nt | ? | -16.5%[7.34 µM]
CCCCNC(=O)c1cccc2c(=O)c(C)c(-c3ccccc3)oc12 | -17.9% | 0.0% | -23.1% | ? | i
COc1ccc(NC(=O)CN2C(=O)C(c3ccc(C)cc3)=NC23CCCCCC3)cc1Cl | -10.0% | -0.9% | ? | -21.7%[46.1 µM] | -12.4%
CC[C@@H]1CCCCN1c1nc(-c2ccncc2)nc2ccccc12 | nt | nt | 9.2µM* | nt | nt
COc1c2c(c(C)c3c1C(=O)OC3)O[C@@]1(C)CC[C@@]3(O)C(C)(C)OC(=O)CC[C@]3(C)[C@H]1C2 | 2.5% | -13.9% | nt | nt | 34.0%
CCCOc1cccc([C@H]2/C(=C(/O)c3ccc(F)cc3)C(=O)C(=O)N2CCN(C)C)c1 | nt | nt | -1.1%[46.1 µM] | nt | nt
O=C(Nc1ccc(N2CCCCC2)cc1)c1ccc2c(c1)OCCO2 | nt | -21.6% | ? | ? | nt
CC1(C(=O)Nc2ccc(Cl)c(Cl)c2)CCN1Cc1ccccc1OC(F)F (configuration not stated) | -24.1% | 31.6µM* | nt | nt | i
